Compound activity: PubChem, National Center for Advancing Translational Sciences (NCATS)
Compounds with a hit are over-represented: about 10% of the library has one in this group of screens.
Luc counter = counter-screen: inhibitors of Kinase-Glo firefly luciferase; Kinase-Glo luciferase, ATP luminescence, 8 min; Q27757; 0.28% of 200,000 active; Potency, µM (top dose mostly 38.3 µM), inactives show at the highest dose activity change, negative = inhibition, most hits filed as inhibitors; active means well fitted inhibition curve with a large enough effect; inconclusive means small, poorly fitted or top-dose-only effect; further: potency means the concentration at half of the fitted maximal effect; nearly all actives have a fitted effect of over 60% in size
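Inhibition of Kinase-Glo luciferase light generation was assessed at 10 uM ATP in pH 7.2 imidazole buffer, with luminescence measured after eight minutes at ambient temperature.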
PNC inhibitor = inhibitors of perinucleolar compartment assembly; AID 2417; PC3M PTB-GFP, PNC prevalence imaging, 16 h; active compounds read low; 3.1% of 140,000 active; activity change (PNC), negative = inhibition, % at 10 µM;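 active means readout at or below -70, meaning at least 70% loss of cells showing the perinucleolar compartment, a nuclear body marking cancer cells; inconclusive means readout between -30 and a set limit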;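 further: plate controls were DMSO wells for no effect and camptothecin positive control wells for full effect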
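PC3M cells stably expressing PTB-GFP, 750–1000 cells/well, treated 16 h at 37 °C with compound (23 nl of library stock), in duplicate. After paraformaldehyde fixation and Hoechst stain, imaged at 20x; PNC prevalence scored by image analysis.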
ALDH1A1 inh = inhibitors of human aldehyde dehydrogenase 1A1 | Purified ALDH1A1, NADH fluorescence, propionaldehyde substrate | Potency, µM (top dose mostly 75.3 µM), without a hit: at the highest dose activity, negative = inhibition, actives largely listed as inhibitors | 7.3% of 220,000 active | AID 1030;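 further: potency means the concentration at half of the fitted maximal effect; plate controls were no enzyme wells and a reference inhibitor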
Target sequence (P00352 whole entry, looked up): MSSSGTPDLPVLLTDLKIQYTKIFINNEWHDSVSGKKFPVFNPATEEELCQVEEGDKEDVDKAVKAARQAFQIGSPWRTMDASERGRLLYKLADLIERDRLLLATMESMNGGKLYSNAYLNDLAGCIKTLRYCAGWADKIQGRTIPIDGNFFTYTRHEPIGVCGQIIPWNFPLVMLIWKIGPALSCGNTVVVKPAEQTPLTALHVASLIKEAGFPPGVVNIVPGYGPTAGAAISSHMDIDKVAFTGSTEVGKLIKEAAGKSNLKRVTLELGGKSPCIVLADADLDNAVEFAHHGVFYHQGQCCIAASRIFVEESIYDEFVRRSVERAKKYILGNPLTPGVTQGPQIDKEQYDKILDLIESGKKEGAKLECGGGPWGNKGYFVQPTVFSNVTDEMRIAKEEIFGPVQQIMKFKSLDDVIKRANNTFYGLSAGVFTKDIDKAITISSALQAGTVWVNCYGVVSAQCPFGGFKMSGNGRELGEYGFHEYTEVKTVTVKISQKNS
LMNA splice mod = changes lamin A minigene splicing in HeLa cells; Potency, µM (doses to about 46.1 µM), for inactives: top-dose ratio change, negative = inhibition, usual class: inhibitors; HeLa LMNA splicing GFP/RFP minigene ratio, 48 h; 0.01% of 200,000 active; AID 1487; active means well fitted inhibition curve with a large enough effect in the signal ratio, with a control signal flat, not every such curve was filed as active; inconclusive means small, poorly fitted or top-dose-only effect, or effect the other way, or a change in a side signal; the % refers to the signal ratio; further: potency means the concentration at half of the fitted maximal effect
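S3 HeLa cells stably expressing lamin A-EGFP splicing minigene plus DsRed2, 600 cells/well, 48 h compound exposure at 37C. Laser-scanning cytometry; analysed as GFP (500-530 nm)/RFP (575-640 nm) total intensity ratio; 0.5% DMSO vehicle.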
HPGD inh = inhibitors of human 15-hydroxyprostaglandin dehydrogenase (HPGD) | P15428 | purified HPGD, NADH fluorescence kinetic, PGE2 substrate | Potency, µM, without a hit: at the top dose activity change, negative = inhibition, most hits filed as inhibitors | 4.3% of 150,000 active | AID 894; further: potency means the concentration at half of the fitted maximal effect
Target sequence (P15428 whole entry, looked up): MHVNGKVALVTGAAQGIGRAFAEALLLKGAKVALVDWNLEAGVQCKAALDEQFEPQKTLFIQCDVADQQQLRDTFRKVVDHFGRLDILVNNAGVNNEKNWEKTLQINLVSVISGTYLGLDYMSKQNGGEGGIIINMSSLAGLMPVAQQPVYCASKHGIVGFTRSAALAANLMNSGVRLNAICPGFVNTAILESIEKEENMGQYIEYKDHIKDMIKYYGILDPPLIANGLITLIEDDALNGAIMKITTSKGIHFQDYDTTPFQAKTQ
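NADH formation kinetics: reaction with 30 uM PGE2 and 1 mM NAD+ (final), 20 nM enzyme, Tris-HCl pH 8 with Tween 20, after 15 min compound preincubation at room temperature. Fluorescence change, last versus first of five reads.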
The depositor's hits bear a star; ? = inconclusive; . = not tested or not shown; [ ] = remark or other dose. Unless noted, the call rests on the fitted dose curve; in most records, active means well fitted inhibition curve with a large enough effect (not every such curve was filed as active); inconclusive means small, poorly fitted or top-dose-only effect, or another doubt; inactive means no such curve, though single readings can be large or run the other way. Unless noted, on the % scale 0 is the no-effect control and ±100 the full control effect.

SMILES	Luc counter	PNC inhibitor	ALDH1A1 inh	LMNA splice mod	HPGD inh
O=C(CSc1cc([N+](=O)[O-])cc(S(=O)(=O)Cc2ccccc2)c1)NC1CC1	-2.5%	?	25.1µM*	6.6%	22.4µM*
O=[N+]([O-])c1cc(/C=N\Nc2nccs2)ccc1O	-20.5%	-11.1	?	-6.0%	8.91µM*
CC(=O)NC1=NN(C(C)=O)C(c2cccs2)S1 (stereo not drawn)	3.3%	-100.0*	-8.9%	2.6%	-10.6%
CCOc1ccc(NC(=O)CSc2nccn2C)cc1	-2.1%	-100.0*	4.3%	-7.1%	-9.3%
Cc1ccc(C(=C2C3C=CC2C2C(=O)NC(=O)C32)c2ccc(C)cc2)cc1 (stereo not drawn)	-6.5%	21.0	0.891µM*	12.1%	-3.1%
CCOC(=O)/C(C#N)=C\C1=C(N2CCCC2)CC(C)(CC)OC1 (stereo not drawn)	1.4%	?	?	-6.1%	-20.5%
CCOCCCNC(=O)/C(C#N)=C/c1cc(C)c(O)c(C)c1	2.4%	.	10µM*	?	.
Cc1cc(C)cc(NC(=O)c2cc(S(=O)(=O)N3CCCCCC3)cn2C)c1	.	.	.	18.7%[46 µM]	.
CCc1ccc(C(c2ccccc2)c2c(C)[nH]c3ccccc23)s1 (stereo not drawn)	.	.	.	4.8%[46 µM]	.
CC(CSc1nnnn1-c1ccccc1)Cn1c(N2CCN(C)CC2)nc2c1c(=O)[nH]c(=O)n2C (stereo not drawn)	2.0%	.	20µM*	?	.
S=c1[nH]nc(-c2ccccn2)n1/N=C/c1c(Cl)cccc1Cl	.	.	17.8µM*	.	.
COc1ccccc1CNc1nc(-c2ccccc2OC)nc2ccccc12	.	.	8.3%	?	.
Cc1ccc(Cn2cc(S(=O)(=O)c3ccc(C)cc3)c(=O)c3cc(F)c(N4CCCC4)cc32)cc1	.	.	.	1.8%[46 µM]	.
CCc1cc(C(=O)COc2ccccc2F)c(O)cc1O	1.0%	37.0	?	?	31.6µM*
COc1ccc(CCNC(=O)CSc2n[nH]c(-c3ccccc3Cl)n2)cc1OC	.	.	.	-3.3%[46 µM]	.
O=C(c1ccccc1)c1ccc(OCCn2cnc3ccccc3c2=O)cc1	0.0%	?	?	11.4%	4.47µM*
CN(C)CCNC(=O)CCCN1C(=O)c2cccnc2Oc2ccc(Cl)cc21	.	.	.	14.6%[46 µM]	.
CCc1cccc(C)c1NC(=O)c1cc(S(=O)(=O)NCc2ccccc2Cl)ccc1F	.	.	.	-17.2%[46 µM]	.
COc1ccc(NC(=O)c2ccc(Cc3ccc(C)cc3)o2)cc1	0.8%	?	25.1µM*	?	?
O=C(c1ccco1)N1CCN(CC(O)Cn2c3ccccc3c3ccccc32)CC1 (stereo not drawn)	-1.8%	-87.3*	-12.2%	8.9%	-25.8%
O=C(N/C(=C/c1cn(-c2ccccc2)nc1-c1ccccc1)C(=O)N1CCOCC1)c1ccccc1	-0.2%	?	?	-8.9%	-8.4%
COc1ccc(NCc2nnc(SCC(=O)NCc3ccccc3)n2-c2ccccc2OC)cc1	6.7%	-105.8*	?	-9.9%	2.3%
O=C(NNC(=O)C1CCN(Cc2ccc(F)cc2Cl)CC1)Nc1ccc([N+](=O)[O-])cc1	-1.5%	.	-6.9%	9.0%[46 µM]	.
CCCCC(=O)NCCc1cc2ccc(OC)cc2[nH]c1=O	-2.4%	-100.0*	-0.6%	3.4%	?
COc1ccc(CNS(=O)(=O)c2cc3c(cc2C)n(C)c(=O)c(=O)n3C)cc1	.	.	.	11.6%[46 µM]	.
SMILES	Luc counter	PNC inhibitor	ALDH1A1 inh	LMNA splice mod	HPGD inh
COCCn1nnnc1SCC(=O)Nc1ccc2c(c1)OCO2	-5.1%	.	20µM*	-10.0%[46 µM]	.
COc1ccc(CN2CCN(C(=O)c3cccnc3)CC2)cc1Br	-1.5%	-20.8	?	-4.2%	-4.7%
Nc1ccn([C@H]2O[C@H](CO)[C@@H]3[O][Sn]([c]4ccccc4)([c]4ccccc4)[O][C@H]32)c(=O)n1	-6.3%[7.66 µM]	.	-13.8%[13.5 µM]	.	-17.5%
COC(=O)c1cnc(SCc2ccc([N+](=O)[O-])cc2)n1C	.	.	-4.4%	14.5%[46 µM]	.
CC(=O)NC(=S)NNC(=O)COc1ccc([N+](=O)[O-])cc1	-4.0%	.	22.4µM*	.	.
O=C(O)CC12C[C@H]3C[C@@H](C1)CC(n1ncc(N4CCN(c5ccccc5)CC4)c(Cl)c1=O)(C3)C2	0.3%	2.4	7.94µM*	-7.6%	-13.8%
CC(C)(C)OC(=O)N1CCC(c2c(C(=O)NCc3ccccc3)cnn2-c2cccc(F)c2)CC1	.	.	.	-28.3%[46 µM]	.
C=C1C(=O)O[C@@H]2[C@H]3O[C@]3(C)CC/C=C(\C)CC[C@@H]12	.	.	12.6µM*	.	.
CCOC(=O)/C(C#N)=N/Nc1ccc(S(=O)(=O)N2CCc3ccccc32)cc1	1.5%	-6.5	-12.9%	?	-1.5%
O=P(O)(O)OP(=O)(O)O	-5.8%[7.66 µM]	.	-0.6%[13.5 µM]	-4.9%	-3.3%
O=C(Nc1cccc(Cl)c1)c1cc(S(=O)(=O)N2CCCc3ccccc32)ccc1F	.	.	.	5.5%[46 µM]	.
O=C(NCc1ccc2c(c1)OCO2)C1CCN(S(=O)(=O)c2cccs2)CC1	-4.8%	6.8	0.316µM*	-1.6%	-11.3%
N#Cc1ccc(C(=O)Nc2ccc3c(c2)N(C2CCCC2)C(=O)c2ccccc2S3)cc1	.	.	.	-19.2%[46 µM]	.
CC(=O)Nc1ccc(NC(=O)C2CCN(c3c(NC(C)=O)c(C)nn3-c3ccccc3)CC2)cc1	.	.	.	-9.9%[46 µM]	.
CCOC(=O)c1sc(NC(=O)CC)nc1C	-3.1%	.	2.5%	0.1%[9.22 µM]	.
Cn1c(Cc2csc(N)n2)nnc1SCC(=O)NC1CCCCC1	-3.0%	?	?	12.7%	-9.3%
C=C(C)OC(C)=O	.	.	-7.2%	.	-7.3%
C=CCc1c(C)nc2c(C)cccc2c1SC(=N)N	.	.	-4.8%	.	.
Cn1c(=O)c(-c2ccc(F)cc2)nc2cncnc21	0.4%	.	-14.9%	.	-11.0%
Cc1ccc(-n2cc[nH]c2=S)cc1C	0.5%	34.8	?	-6.9%	22.4µM*
N#Cc1cc2c(nc1SCc1cccnc1)CCCC2	-7.5%	?	?	?	12.6µM*
CC(OC(=O)C1=Cc2ccccc2OC1)C(=O)NC1CCCC1 (stereo not drawn)	4.8%	-90.4*	16.7%	-16.8%	-23.1%
COCCCn1c(SCC(=O)n2c(C)c(C)c3ccccc32)nnc1-c1ccoc1C	0.5%	?	25.1µM*	-11.0%	-10.6%
Cc1ccc(-n2ncc(C(=O)NCCN3CCc4ccccc4C3)c2C2CCN(C(=O)OC(C)(C)C)CC2)cc1	.	.	.	-11.5%[46 µM]	.
COc1ccc(N2CSC3=C(C#N)C(c4cccs4)CC(=O)N3C2)cc1 (stereo not drawn)	-9.2%	?	2µM*	4.8%	7.08µM*
SMILES	Luc counter	PNC inhibitor	ALDH1A1 inh	LMNA splice mod	HPGD inh
O=C(/C=C/c1ccc(S(=O)(=O)NCc2ccco2)cc1)NCc1ccccc1Cl	.	-24.9	28.2µM*	5.4%	.
COCCNC(C)C(=O)C12CC3CC(CC(C3)C1)C2 (stereo not drawn)	0.8%	?	8.7%	2.8%	-5.7%
C/C=C(\C)C(=O)OC1[C@@H]2C=C3C4CC(=O)OC(c5ccoc5)[C@]4(C)CCC3[C@@](C)(C2=O)C(C(O)C(=O)OC)C1(C)C (stereo partly drawn)	1.6%	.	-5.2%	.	2.1%
Cc1ccc(OCCN2C(=O)C(=O)c3cccc(C)c32)cc1	-0.2%	.	0.199µM*	?	.
O=C(c1ccc2ccccc2n1)N1CCN(c2ccccc2)CC1	5.7%	41.6	7.1%	-0.1%	0.9%
COc1ccc(NC(=O)C/C(C)=N/NC(=O)c2ccncc2)c([N+](=O)[O-])c1	1.9%	.	3.55µM*	.	.
